Counter-ions that a name gives are not always drawn.
What was measured:
Conditions in all cases: incubation time: 27 h, anaerobic, 37 °C;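 for the amine columns active = adjusted P below 0.05 in both replicates with a change the same way and a mean fold change under 0.8 or over 1.25; inactive = the rest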
[1] = tested on: Clostridium sporogenes DSM 1664; experiment: growth (OD595) fold change vs plate DMSO controls (fold change (ratio)); higher = more growth
In short: (§1)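 Growth is the fold change relative to the median of plate DMSO controls. Readings came from anaerobic mGAM cultures in 96-well plates grown for 27 h at 37 °C and read at 595 nm. They were blank-subtracted, corrected for compound background with 20 µM compound solutions in water, and converted to OD with a calibration factor of 5. Values are means of 2 biological replicates, and fold changes above 1.5 were set to NA.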

Escherichia coli IAI1 [2] = experiment: as above
In short: as §1

[3] = tested on: Klebsiella aerogenes DSM 30053; experiment: as above
In short: as §1

[4] = tested on: Ruminococcus gnavus DSM 108212; experiment: as above
In short: as §1

[5] = tested on: Klebsiella aerogenes DSM 30053; experiment: fold change of Histamine concentration vs plate DMSO controls (fold change (ratio)); higher = more amine produced, active = hit call of the paper (significant change in both replicates, either direction)
In short: (§2)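 Each value is the fold change relative to DMSO-only wells on the same plate. Four gut bacterial strains were grown anaerobically in mGAM at 37 °C for 27 h in 80 µL wells, starting at OD 0.1 before a 1:1 dilution, with compounds at 20 µM final (sweeteners 50 µM). Whole cultures were extracted with cold acetonitrile/methanol containing 0.1% formic acid, centrifuged, and amines were quantified by LC–triple-quadrupole MS (dynamic MRM) against external calibration curves with within-batch drift correction. Values are means of 2 biological replicates.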

[6] = tested on: Clostridium sporogenes DSM 1664; experiment: fold change of Tryptamine concentration vs plate DMSO controls (fold change (ratio)); higher = more amine produced, active = hit call of the paper (significant change in both replicates, either direction)
In short: as §2

[7] = tested on: Ruminococcus gnavus DSM 108212; experiment: as above
In short: as §2

Escherichia coli IAI1 [8] = experiment: fold change of Putrescine concentration vs plate DMSO controls (fold change (ratio)); higher = more amine produced, active = hit call of the paper (significant change in both replicates, either direction)
In short: as §2

[9] = tested on: Klebsiella aerogenes DSM 30053; experiment: as above
In short: as §2

Escherichia coli IAI1 [10] = experiment: fold change of Cadaverine concentration vs plate DMSO controls (fold change (ratio)); higher = more amine produced, active = hit call of the paper (significant change in both replicates, either direction)
In short: as §2

[11] = tested on: Klebsiella aerogenes DSM 30053; experiment: as above
In short: as §2

[12] = tested on: Ruminococcus gnavus DSM 108212; experiment: fold change of 2-Phenylethylamine concentration vs plate DMSO controls (fold change (ratio)); higher = more amine produced, active = hit call of the paper (significant change in both replicates, either direction)
In short: as §2

Row | SMILES | growth [1] | growth (Escherichia coli IAI1 [2]) | growth [3] | growth [4] | fold change of Histamine concentration [5] | fold change of Tryptamine concentration [6] | fold change of Tryptamine concentration [7] | fold change of Putrescine concentration (Escherichia coli IAI1 [8]) | fold change of Putrescine concentration [9] | fold change of Cadaverine concentration (Escherichia coli IAI1 [10]) | fold change of Cadaverine concentration [11] | fold change of 2-Phenylethylamine concentration [12]
1 | OC[C@H]1OC(O)[C@H](O)[C@@H](O)[C@@H]1O (stereo partly specified) [Glucose/Dextrose] (50 µM) | 1.15 | 0.989 | 1.01 | 1.19 | 1.03 (inactive) | 1.01 (inactive) | 0.971 (inactive) | 0.982 (inactive) | 0.872 (inactive) | 1.11 (inactive) | 1.09 (inactive) | 0.935 (inactive)
2 | CC(=O)O[C@H]1C(=O)[C@@]2(C)[C@H]([C@H](OC(=O)c3ccccc3)[C@]3(O)C[C@H](OC(=O)[C@H](O)[C@@H](NC(=O)c4ccccc4)c4ccccc4)C(C)=C1C3(C)C)[C@]1(OC(C)=O)CO[C@@H]1C[C@@H]2O [Paclitaxel] (20 µM) | 1.04 | 1.03 | 1.05 | 0.944 | 0.885 (inactive) | 0.975 (inactive) | 1.08 (inactive) | 1.04 (inactive) | 0.969 (inactive) | 1.03 (inactive) | 1.03 (inactive) | 1.07 (inactive)
3 | CN1CCN2c3ncccc3Cc3ccccc3C2C1 (stereo unspecified) [Mirtazapine] (20 µM) | 1.09 | 1.01 | 1 | 1.11 | 0.963 (inactive) | 1.12 (inactive) | 1.06 (inactive) | 0.964 (inactive) | 0.983 (inactive) | 0.984 (inactive) | 1.02 (inactive) | 1.04 (inactive)
4 | CC(CNC1CCCCC1)OC(=O)c1ccccc1 (stereo unspecified) [Hexylcaine hydrochloride] (20 µM) | 1 | 0.961 | 1.01 | 1.02 | 1.02 (inactive) | 1.03 (inactive) | 1.01 (inactive) | 1 (inactive) | 0.988 (inactive) | 0.994 (inactive) | 0.984 (inactive) | 1.01 (inactive)
5 | CC(=O)OC[C@H]1O[C@@H](n2ncc(=O)[nH]c2=O)[C@H](OC(C)=O)[C@@H]1OC(C)=O [Azaribine] (20 µM) | 1.22 | 1.01 | 1 | 1.18 | 0.978 (inactive) | 0.997 (inactive) | 0.988 (inactive) | 1.05 (inactive) | 1.04 (inactive) | 0.944 (inactive) | 1.02 (inactive) | 0.96 (inactive)
6 | CC(=O)[C@@]12O[C@](C)(c3ccccc3)O[C@@H]1C[C@H]1[C@@H]3CCC4=CC(=O)CC[C@]4(C)[C@H]3CC[C@@]12C [Algestone acetophenide] (20 µM) | 1.03 | 1.22 | 0.998 | 1.13 | 1.03 (inactive) | 0.919 (inactive) | 1.08 (inactive) | 1.3 (inactive) | 1.01 (inactive) | 0.955 (inactive) | 1 (inactive) | 1.1 (inactive)
7 | CC1CCc2cc(F)cc3c(=O)c(C(=O)O)cn1c23 (stereo unspecified) [Flumequine] (20 µM) | 0.015 | 0.0532 | 0.404 | 0.706 | 0.301 (active) | 0.0425 (active) | 0.989 (inactive) | 0.679 (active) | 1.13 (inactive) | 0.209 (active) | 0.975 (inactive) | 0.952 (inactive)
8 | Cc1onc(-c2ccccc2Cl)c1C(=O)N[C@@H]1C(=O)N2[C@@H]1SC(C)(C)[C@@H]2C(=O)O [Cloxacillin sodium salt] (20 µM) | 0 | 1.02 | 1.08 | 0.171 | 0.987 (inactive) | 0.0211 (active) | 0.0749 (active) | 0.997 (inactive) | 1.02 (inactive) | 0.999 (inactive) | 1.02 (inactive) | 0.0503 (active)
9 | CCN(CCCCOC(=O)c1ccc(OC)c(OC)c1)C(C)Cc1ccc(OC)cc1 (stereo unspecified) [Mebeverine hydrochloride] (20 µM) | 0.955 | 1.25 | 0.995 | 0.632 | 0.903 (inactive) | 1.01 (inactive) | 0.985 (inactive) | 1.15 (inactive) | 1.05 (inactive) | 1.04 (inactive) | 1.02 (inactive) | 1.01 (inactive)
10 | CCCCCN(C)CCC(O)(P(=O)(O)O)P(=O)(O)O [Ibandronate sodium] (20 µM) | 1.07 | 0.989 | 0.973 | 0.926 | 1.04 (inactive) | 1.05 (inactive) | 0.934 (inactive) | 1 (inactive) | 1.01 (inactive) | 1.03 (inactive) | 0.994 (inactive) | 0.958 (inactive)
11 | CC=CC(=O)N(CC)c1ccccc1C [Crotamiton] (20 µM) | 0.871 | 1.05 | 1.01 | 1.07 | 1.06 (inactive) | 1.01 (inactive) | 1.07 (inactive) | 1.02 (inactive) | 1.01 (inactive) | 0.967 (inactive) | 1.01 (inactive) | 1.12 (inactive)
12 | N[C@H](Cc1ccccc1)C(=O)O [D-phenylalanine] (20 µM) | 1.13 | 1.02 | 0.991 | 0.917 | 0.946 (inactive) | 1.1 (inactive) | 0.973 (inactive) | 1.06 (inactive) | 1.02 (inactive) | 0.961 (inactive) | 1.01 (inactive) | 0.968 (inactive)
13 | CC(C(=O)O)c1ccc(N2Cc3ccccc3C2=O)cc1 (stereo unspecified) [Indoprofen] (20 µM) | 1.13 | 0.99 | 0.973 | 1.01 | 1.04 (inactive) | 1.03 (inactive) | 1.09 (inactive) | 0.977 (inactive) | 0.993 (inactive) | 0.998 (inactive) | 0.982 (inactive) | 1.11 (inactive)
